ChEMBL document CHEMBL4513216, “Probing the Open Global Health Chemical Diversity Library for Multistage-Active Starting Points for Next-Generation Antimalarials” (ACS Infect Dis, 2020)
Out of some 69,000 compounds screened, about 8,600 (12%) showed an effect of 50% or more. What follows is part of a selection rich in strong results, with near analogues and random picks from the rest.

tested on: Plasmodium berghei; assay: Screen against P. berghei liver stage (PbLuc), transformed with Luciferase, at 10uM; type: functional, HepG2; settings: tested at 10 uM

SMILES | INHIBITION
CCn1nc(C)c(NC(=O)CN(C)C(C)c2ccon2)c1C (configuration not stated) | -22.1%
Cc1nc2ccccc2n1Cc1cc(C(=O)N2C[C@@H](C)O[C@@H](C)C2)no1 | 74%
Cc1ccoc1C(=O)NCCOc1ncc(Cl)cc1Cl | 52%
FC(F)(F)CCc1ccnc(N2CCN(Cc3ccccn3)CC2)n1 | 25.5%
Cc1nc(CN2CCCC(c3nccs3)C2)cs1 (configuration not stated) | 24.05%
Cc1nn(C)c(C)c1C(=O)NC(C)CC(=O)c1cccs1 (configuration not stated) | 61.4%
COC(=O)NCC(=O)NC1(C)CCc2ccccc2C1 (configuration not stated) | 7.3%
Cc1cnc(NC(=O)CSC2CCc3ccccc3NC2=O)s1 (configuration not stated) | 54.6%
Cc1nn(C)c(C)c1CCC(=O)N(C)Cc1ccc(C#N)cc1 | -12.5%
CCc1nnc2n1CCN(C(=O)c1ccccc1OCC1CC1)C2 | 7.21%
CN(C)CC(=O)N1CCC2(CC1)CN(c1ccsc1)C(=O)CO2 | 47.2%
COCCN(C)C[C@@H]1CN(C(=O)NC2CCCCC2)C[C@@H]1CO | 50.2%
CNc1ncc(CN(C)c2nc(C3CCCC3)nc3c2cnn3C)cn1 | 24.7%
Cc1cccc(C)c1OCCNC(=O)C(C)n1cncn1 (configuration not stated) | -42.3%
Cc1cc(-c2ccc(=O)n(C3CCN(C(=O)C4CC4)CC3)n2)c(C)o1 | 23%
Cc1cccc(CNC(Cc2ccsc2)c2nccs2)n1 (configuration not stated) | -24.4%
COc1ccccc1C1SCC(=O)Nc2c1c(=O)[nH]n2C1CCOCC1 (configuration not stated) | 39.3%
CCN(C)Cc1cccc(CNC(=O)CSCc2ccncc2)c1 | 35.4%
OC1(c2cn(C3CCN(C4CCSC4)CC3)nn2)CCCC1 (configuration not stated) | -23%

SMILES | INHIBITION
O=C(CCC(F)(F)F)N1CCCC(c2ncc[nH]2)C1 (configuration not stated) | -0.71%
CC(NC(=O)C1CCCC1)c1nc(-c2ccccc2)c[nH]1 (configuration not stated) | 31.7%
CCN1CCC(N2CCN(C)C3(CCC(=O)N(CCOC)CC3)C2)CC1 (configuration not stated) | 7.92%
Cc1noc(C)c1C(=O)NCCSCc1cccs1 | 29.5%
CCCn1ncc(-c2ccnc(NC3CCSC3)n2)c1C (configuration not stated) | 49.9%
Cc1nnc(NCc2ccccc2Cl)c(C#N)c1C | 49.9%
CCN1CCC2(CC1)CC(CC(=O)N(C)C)c1ccc(F)cc12 (configuration not stated) | 53%
O=C1NC2(CCN(Cc3cccnc3)CC2)CC1c1ccncc1 (configuration not stated) | 49.5%
CCn1cc(S(=O)(=O)N(CCc2ccccc2)Cc2ccn(C)n2)cn1 | 21.425%
Cc1cnn(C2CN(C(C)c3nc(-c4ccccc4)no3)C2)c1 (configuration not stated) | 84%
Cn1c(C2CC2)nc2c1CCN(Cc1nc3ccccc3s1)C2 | 43.5%
C1CCc2nnc(CNc3nc(C4CC4)nc4c3CCNCC4)n2CC1 | 3.06%
CCc1noc(CN(C)Cc2cc(Br)ccc2OC)n1 | 30.9%
OCCN(Cc1ccno1)Cc1cc(Br)ccc1F | 25.3%
CC(CCc1ccccc1)N1CCC(C(=O)Nc2ccccn2)CC1 (configuration not stated) | -6.46%
COCCN1C(=O)CO[C@H]2CN(CCCc3ccccc3)C[C@H]21 | 51.9%
CC(C(=O)Nc1cccc(Cl)c1)N1CCN(Cc2ncc[nH]2)CC1 (configuration not stated) | 4.52%
CC(C)CNC(=O)c1nc2c(s1)CCN(C(=O)c1cccnc1)CC2 | -47.5%
Cc1ccc(C)c(C(C(=O)O)N2CCCN(Cc3ccccn3)CC2)c1 (configuration not stated) | 0.139%

SMILES | INHIBITION
CO[C@H]1CC[C@H]2[C@H]1OCCN2C(=O)CCOc1ccccc1 | 14%
Cc1n[nH]c(C2CN(Cc3nnc(C4CCC4)o3)CCO2)n1 (configuration not stated) | 0.914%
COC(=O)C1CCCN1C(=O)c1ccc(-n2nc(C)cc2C)cc1 (configuration not stated) | -16.8%
CCCN(Cc1cccnc1)C1CC(C)(C)NC(C)(C)C1 | 10%
Cn1ncc2c1CCCC2NCc1cccc(C(F)(F)F)c1 (configuration not stated) | 89.1%
Cc1nc(CN2CC[C@H]3[C@@H]2CCC(=O)N3c2cnn(C)c2)cs1 | -20.1%
O=C(NCCO)C1(CC2CC(c3ccc(F)cc3)=NO2)CCOCC1 (configuration not stated) | 22.8%
Cc1ccccc1OCCn1cnc2oc(C)c(C(=O)O)c2c1=O | -16.3%
CC(CCc1ncnn1Cc1cccc(Cl)c1)N1CCCC1 (configuration not stated) | 49.3%
CCO[C@@H]1CCN(C(=O)c2ccnnc2)[C@@H]1Cc1cnn(C)c1 | 69.5%
O=C(CCn1ncc2c(Cl)cccc21)NCC1CC1 | 68.9%
CCN1CC[C@@]2(C(=O)N(C)C)CCN(C(=O)Cc3ccccc3)CC[C@@H]12 | 11.2%
N#CCCN(C(=O)CN1CCCC1Cc1ccccc1)c1ccccc1 (configuration not stated) | 38.5%
Cc1ccc(N2CCC3(CC2)CC(OCC(=O)N(C)C)CO3)nn1 (configuration not stated) | 29%
CCc1cc(O)n2nc(C3CCN(C(=O)c4cccnc4)CC3)cc2n1 | 13.3%
CN(C)CCN1CCCC12CCN(C(=O)c1ccoc1)CC2 | -44.2%
O=C(c1cccc(C2CCNC2)c1)N1CCC(N2CCC(O)CC2)CC1 (configuration not stated) | 35.1%
CC(=O)N1CCC2(CC1)CN(C)C(=O)C[C@H]2C(F)(F)F | 2.79%
Cc1cccc(-c2noc(Cn3nc(C(N)=O)ccc3=O)n2)c1 | 56%
